According to PubChem BioAssay AID1159524 (National Center for Advancing Translational Sciences (NCATS), 2015):
Among all 410,000 compounds or so, about 5,100 (1.2%) were called active. Inconclusive results (about 8%) are left out. Calls follow the shape of the full dose curve; tested in HEK293T cells. What follows is part of a selection rich in actives, with near analogues and random picks from the rest. Where a call stands in place of a potency, no number is given.

experiment: High Throughput Screening for Foot and Mouth Disease Virus Antivirals; details: FMDV antiviral cell-based qHTS; series mostly up to 57.9 µM; also: read-out not given here; nearly all actives have a fitted effect of over 45% in size
Potency is read from the fitted curve at half-maximal effect.

Compound	Potency
Cc1cc(S(=O)(=O)N2CCOCC2)ccc1OCC(=O)N1CCOCC1	inactive
CCC1(C2CCN(Cc3cccnc3)CC2)NC(=O)N(CC2COc3ccccc3O2)C1=O (configuration not stated)	inactive
COc1ccc(CC(=O)Nc2ccc(-c3nc4ccccc4s3)c(C)c2)cc1	inactive
COc1ccc(S(=O)(=O)NCC(c2ccc(N(C)C)cc2)N2CCCC2)cc1 (configuration not stated)	inactive
O=C(/C=C/Sc1ncn[nH]1)c1ccc(Cl)cc1	28.2 µM (active)
CCc1c2c(nc3ccc(O)cc13)-c1cc3c(c(=O)n1C2)COC(=O)[C@]3(O)CC	inactive
CCOC(=O)c1cc(OC(=O)c2ccccc2Cl)n(-c2ccccc2)n1	inactive
Cc1ccccc1-c1nc(CS(=O)(=O)CC(=O)N2CCc3ccccc3C2)c(C)o1	inactive
O=C1NC(=O)N(CCc2ccc(F)cc2)C(=O)/C1=C/C=C/c1ccccc1	10 µM (active)
CCOC(=O)[C@]12Cc3cc(OC)ccc3[C@H]1N(C(C)C)C(=O)c1ccccc12	31.6 µM (active)
c1ccc(Cc2nn3c(Cn4cnc5ccccc54)nnc3s2)cc1	14.1 µM (active)
COC(C)C(C(=O)OCC1=CCN2CC[C@H](O)[C@@H]12)C(C)C (some centres not stated)	inactive
O=C(c1cccc(C(=O)N2CCN(c3ccc(F)cc3)CC2)c1)N1CCN(c2ccc(F)cc2)CC1	39.8 µM (active)
COc1ccc(OC)c(-c2csc(-c3c(N)c(C(=O)c4ccccc4)n4ccccc34)n2)c1	inactive
CCc1nc2c(OCc3ccc(Cl)cc3Cl)cccn2c1N(C)C(=O)C(C)C	31.6 µM (active)
Cc1cnc(-n2ncc(C(=O)N3CCN(C(C)C)CC3)c2-c2ccco2)nc1-c1ccc(F)cc1	inactive
CCC(=O)N1c2ccccc2CC1C(=O)N1CCN(c2cccc(OC)c2)CC1 (configuration not stated)	inactive
O=C(Nc1ccccc1Cl)N1CCC(CN2CCCCC2)CC1	inactive
N#Cc1cccc(-c2ccc3ncnc(NCc4cccs4)c3c2)c1	inactive
COCCn1c(=O)c(C)nc2cnc(N(C)C)nc21	inactive
O=C(NCCc1ccccc1)c1ccc2c(c1)N(Cc1ccccc1)C(=O)c1ccccc1S2(=O)=O	inactive

Compound	Potency
COc1ccc(CCNc2ncnc3c2cnn3-c2ccc(C)cc2)cc1	inactive
CCCC(=O)Nc1ccc(C(=O)NCCCn2ccnc2)cc1	inactive
CCN(CCCCOC(=O)c1ccc(OC)c(OC)c1)C(C)Cc1ccc(OC)cc1 (configuration not stated)	inactive
CCc1nc2cccnc2n1-c1ccc(C(=O)O)cc1	inactive
O=C(CN1C(=O)c2ccccc2S1(=O)=O)N1CCc2ccccc21	0.794 µM (active)
CC(=O)c1ccc(NC(=O)CSc2nnc(NC(=O)Nc3ccccc3)s2)cc1	inactive
COc1cccc(N2CCN(C3CC(=O)N(c4ccc(Cl)cc4)C3=O)CC2)c1 (configuration not stated)	inactive
COc1ccccc1N1CCN(C[C@@H]2CN3C(=O)N(C)c4ccccc4C3=N2)CC1	inactive
O=C(c1cccc(F)c1)N1CCC2(CC1)CCN(c1ccccc1)CC2	inactive
CC(=O)c1ccc(NC(=O)c2nc3nc(C)cc(C(F)F)n3n2)cc1	inactive
CCOC(=O)CNc1nc2ccccc2n2c(C)nnc12	inactive
COc1ccc(C2=NS(=O)(=O)N(C)C(C(=O)N3CCCCC3)=C2)cc1	inactive
COCCn1c(=O)c(-c2cc(F)cc(F)c2)nc2cnc(N3CCNCC3)nc21	inactive
CCOc1ccccc1NC(=O)C1=C(C)Nc2ncnn2C1c1ccc(NC(C)=O)cc1 (configuration not stated)	inactive
O=C(CSc1ccccc1)Nc1cc(Cl)ccc1Oc1ccccc1	inactive
Cc1ccc(-c2nn(CC(C)(C)C)c3ncnc(N)c23)cc1	inactive
Cc1[nH]c2c(C(=O)NCC3Cc4cccc(-c5cccnc5)c4O3)cccc2c1C (configuration not stated)	inactive
COc1ccccc1N1CCN(CCCNC(=O)c2cnn(-c3ccccc3Cl)c2C2CCN(C(=O)OC(C)(C)C)CC2)CC1	inactive
COc1ccc2[nH]cc(CCNc3nc(-c4cccc(NS(C)(=O)=O)c4)nc4ccccc34)c2c1	inactive
CC(C)C1=CC2=CC[C@H]3[C@](C)(C(=O)O)CCC[C@]3(C)C2CC1 (some centres not stated)	inactive
c1ccc2c(Nc3ccncc3)nc(-c3ccc4c(c3)OCO4)nc2c1	inactive

Compound	Potency
CCc1ccc(CNC(=O)C2CCN(c3nnc(C)c4c(C)n(-c5ccc(C)cc5)nc34)CC2)cc1	inactive
CCC(C)NC(=O)Cn1c(=O)n(-c2ccc(Cl)cc2)c(=O)c2c3c(sc21)CCCC3 (configuration not stated)	inactive
CC(O)[C@@H](N)C(=O)O (some centres not stated)	inactive
COc1cccc(-c2ccc(SCC(=O)N3CCN(c4ccccc4)CC3)nn2)c1	12.6 µM (active)
COc1cccc(-c2nc3ccc(N4CCN(C)CC4)cc3[nH]2)c1	14.1 µM (active)
O=C(Nc1c(-c2ccc(F)cc2)nc2ccccn12)c1cccc(F)c1	inactive
CC(C)CCn1c(CN(C)Cc2ccccc2)nc2c1c(=O)n(C)c(=O)n2C	39.8 µM (active)
O=C(Nc1cc(C(=O)Nc2ccc(S(=O)(=O)O)cc2)cc(C(=O)Nc2ccc(S(=O)(=O)O)cc2)c1)Nc1cc(C(=O)Nc2ccc(S(=O)(=O)O)cc2)cc(C(=O)Nc2ccc(S(=O)(=O)O)cc2)c1	inactive
CCS(=O)(=O)N1CCCC(C(=O)NCCCN(C)Cc2ccccc2)C1 (configuration not stated)	inactive
C=CCOc1ccc(/C=C/C(=O)OC(C)C(=O)Nc2ccc(NC(C)=O)cc2)cc1 (configuration not stated)	inactive
CCCc1[nH]nc2c1C(c1ccc(Br)s1)C(C#N)=C(N)O2 (configuration not stated)	25.1 µM (active)
Cc1ccccc1NC(=O)Cn1c(=O)n(CCCCC(=O)NCc2ccccc2Cl)c(=O)c2ccccc21	inactive
CS(=O)(=O)N1CCC2(CC1)CN(c1ccncc1)C2	inactive
CCc1ccc(NC(=O)CN2C(=O)C(c3ccccc3)=NC23CCCCCC3)cc1	inactive
COc1ccc(-c2cc(C(=O)NCc3cc(OC)c(OC)c(OC)c3)[nH]n2)cc1	inactive
Cc1cc(NC(=O)c2cccc(Cl)c2)ccc1-c1cc2ccccc2oc1=O	inactive
O=C(CC(O)(C(F)(F)F)C(F)(F)F)Nc1ccc(Cl)c(Cl)c1	8.91 µM (active)
Cc1c(-c2cccc(NC(=O)C(C)(C)C)c2)nc2ncccn12	inactive
COc1cc(=O)n2c(c1C(=O)N(C)Cc1nonc1C)CCN(C(=O)c1ccc(C)cc1C)CC2	inactive
CCCc1nc(SCC(=O)N2CCCC2)c2c(=O)n(C)c(=O)n(C)c2n1	inactive
